Only some compounds are listed: those with a hit (about 1.3% of all), similar ones and a draw of the others.
NCOA2 inhibitor: human SRC2 (NCOA2) inhibition; Q15596; HEK293 GAL4-SRC2 luciferase reporter, luminescence; inhibition, % at 9 µM; 370,000 tested, 0.17% active;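 active = inhibition above the mean inhibition of all tested compounds plus 3 SD, set per campaign, cut at about 52% in these data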;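 note: 0% = DMSO treated cells and 100% = cells given Gossypol at 36 µM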
Gli-Sufu block: Gli-Sufu pathway antagonism; Sufu-KO-LIGHT fibroblasts, Gli luciferase reporter luminescence; inhibition, % at 5 µM; 340,000 tested, 0.74% active; AID 588413;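 active = inhibition above about 55%, limit read from the data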;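 note: 0% = DMSO-treated cells and 100% = wells with medium but no cells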
COUP-TFII inh: inhibitors of human COUP-TFII (NR2F2) | AID 686940 | HEK293T NGFI-A luciferase reporter, luminescence | 370,000 tested, 0.7% active | inhibition, % at 8.6 µM | P24468;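 active = inhibition above a per-plate cutoff, mean inhibition of test wells between control levels plus 3 SD, cut at about 38% in these data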;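 note: cells cotransfected with COUP-TFII expression vector driving the NGFI-A reporter; 0% = median of COUP-TF2 test wells and 100% = reporter-only cells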
NR5A2 inv ag: suppresses constitutive activity of human LRH-1; O00482; HEK293T StAR-luciferase reporter, LRH-1 transfected, 24 h; inhibition, % at 3.6 µM; 360,000 tested, 0.13% active; AID 602396;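 active = inhibition above the mean inhibition of all tested compounds plus 3 SD, cut at about 73% in these data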;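 note: 0% = DMSO wells and 100% = reporter-only cells lacking LRH-1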
NCOA3 inh: inhibitors of human steroid receptor coactivator 3 (SRC3). Q9Y6Q9. HEK293 GAL4-SRC3 luciferase reporter, luminescence. inhibition, % at 3.6 µM. 360,000 tested, 0.17% active. AID 588352;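 active = inhibition above a per-campaign cutoff, the mean of all compounds plus 3 SD, cut at about 60% in these data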;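 note: 0% = DMSO-treated cells and 100% = gossypol-treated cells at 36 µM; higher means less SRC3-driven luciferase light from the GAL4 reporter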
NCOA1 inh: human NCOA1 inhibition. Q15788. HEK293 GAL4-SRC1 luciferase reporter, luminescence. inhibition, % at 3.6 µM. 360,000 tested, 0.12% active;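 active = inhibition above the campaign mean plus 3 SD, with each screening campaign given its own cutoff, cut at about 60% in these data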;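 note: 0% = DMSO treated cells and 100% = gossypol at 36 µM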
Gli-Sufu confirm: Gli-SUFU antagonism confirmation, single concentration; shares compounds with Gli-Sufu block; Sufu-KO-LIGHT cells, Gli luciferase reporter, luminescence; inhibition, % at 5 µM; 2,500 tested, 40% active; AID 602428;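 active = mean inhibition at 5 µM reaching about 45%, limit read from the data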;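 note: plate controls were DMSO-treated cells for no effect and wells lacking cells for full effect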
Gli cytotox: cytotoxicity counter-screen for Gli-SUFU antagonists; shares compounds with Gli-Sufu block; Sufu-KO-LIGHT cells cytotoxicity, ATP luminescence; cytotoxicity, % at 5 µM; 2,500 tested, 32% active; AID 651994;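 active = mean cytotoxicity at 5 µM above about 25%, limit read from the data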;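 note: cells exposed to compound overnight for roughly 16 to 18 hours; plate controls were DMSO wells with cells for no effect and medium without cells for full effect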
Wnt3a counter: inhibits Wnt3a reporter, counter-screen for Gli-SUFU antagonists. AID 651995. Wnt-LIGHT cells, Wnt3a-driven luciferase reporter, luminescence. 2,500 tested, 20% active. inhibition, % at 6.25 µM. shares compounds with Gli-Sufu block;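 active = mean inhibition above about 25%, limit read from the data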
Active calls of the source: *; . = not tested or not shown.

SMILES	NCOA2 inhibitor	Gli-Sufu block	COUP-TFII inh	NR5A2 inv ag	NCOA3 inh	NCOA1 inh	Gli-Sufu confirm	Gli cytotox	Wnt3a counter
CCOC(=O)[C@@]12CCCC=C1N(CCc1ccc(Cl)cc1)C(=O)[C@H]2CC(=O)N1CCC(c2ccccc2)CC1	10	.	14	.	.	.	.	.	.
O=C(c1cccc(C(F)(F)F)c1)N1CC[C@H]2[C@H](CCCN2Cc2ccccc2)C1	16	.	-19	.	.	.	.	.	.
c1ccc(-n2ncc3c(NCCCN4CCOCC4)ncnc32)cc1	-43	-56	-40	-110	-60	-91	.	.	.
CC(=O)N1CCc2cc(S(=O)(=O)NC3CCN(C(=O)CCl)CC3)ccc21	29	.	-10	.	.	.	.	.	.
Cc1ccccc1CN1CCCCC(NC(=O)c2ccccc2)C1=O (stereo unspecified)	-17	.	-14	.	.	.	.	.	.
CCOC(=O)c1sc(NC(=O)c2cc(-c3ccccc3C)nc3ccccc23)c(C#N)c1C	-3	63*	8	5	5	0	82*	20	74*
Cc1ccc(NC(=O)c2cc3ccccc3oc2=O)cc1S(=O)(=O)N(C)C	.	78*	.	75*	85*	85*	89*	16	101*
Cc1cc(C)c(C#N)c(SCC(=O)c2ccccc2)n1	5	6	8	16	-39	-25	.	.	.
C#CCNC(=O)C[C@H]1C[C@@]2(C(=O)OC)C(=C[C@H](C3CCCC3)O[C@@H]2C)N(CCCCCCCC)C1=O	-5	.	12	.	.	.	.	.	.
COc1cc(C2C(C#N)=C(C)NC3=C2C(=O)c2ccccc23)cc(OC)c1OC (stereo unspecified)	15	50	-6	32	20	6	58*	55*	14
O=C(N/N=C/c1cc(Cl)ccc1O)c1ccc(Br)cc1	8	76*	-14	8	66*	28	59*	29*	58*
Cn1c(SCC(=O)Nc2ccccc2-c2ccccc2)nnc1-c1cnccn1	1	.	5	.	.	.	.	.	.
CN(c1ccc(C(=O)N2CCN(Cc3ccccc3)CC2)cc1)S(=O)(=O)c1ccccc1	4	-7	19	11	-3	6	.	.	.
CCOc1cc(C(C(=O)NCC2CCCO2)N(C(=O)Cn2nnc3ccccc32)c2ccc(OC)c(OC)c2)ccc1O (stereo unspecified)	-13	57*	-14	10	10	8	9	15	-27
CCOC(=O)c1c(NC(=O)C[n+]2ccc(Cc3ccccc3)cc2)sc(C)c1C	2	52	11	13	11	-3	36	15	6
O=C(COc1ccc(F)c(Cl)c1)N[C@H]1CCCN(CC2CC2)C1	.	.	9	.	.	.	.	.	.
CCc1ccccc1NC(=O)C1CCCN1S(=O)(=O)c1ccc(-c2ccc(=O)[nH]n2)s1 (stereo unspecified)	-4	44	2	-5	-4	-7	.	.	.
O=C(CSc1nnc(-c2ccccn2)n1-c1ccccc1)Nc1ccccc1-c1ccccc1	1	.	7	.	.	.	.	.	.
COc1ccc2sc(N(CCCN(C)C)C(=O)c3nc4ccccc4s3)nc2c1	-19	-2	-9	-10	-36	-29	.	.	.
Nc1nc(N2CCN(C(c3ccccc3)c3ccccc3)CC2)n[nH]1	-10	66*	-10	-4	22	-5	31	22	-15
CCOc1ccc(S(=O)(=O)N2CCCCC2)cc1NC(=O)c1cccnc1OCC	16	56*	12	5	-12	-3	28	19	-41
O=C(N/N=C\c1cc(Br)ccc1O)c1ccc(S(=O)(=O)N2CCCCC2)cc1	-11	77*	-5	-2	36	11	76*	30*	74*
COC(=O)[C@]12C[C@H](CC(=O)NCCc3ccccc3OC)C(=O)N(Cc3cccc4ccccc34)C1=C[C@H](C(C)C)O[C@@H]2C1CC1	30	.	0	.	.	.	.	.	.
COC(=O)c1ccc2c(C3(c4c[nH]c5ccccc45)CCN(C(=O)OC(C)(C)C)CC3)c[nH]c2c1	12	.	-10	.	.	.	.	.	.
COC(=O)[C@]12C[C@H](CC(=O)NCc3cccs3)C(=O)N(Cc3ccc(Cl)cc3Cl)C1=C[C@H](C1CCCC1)O[C@@H]2C	6	.	13	.	.	.	.	.	.
SMILES	NCOA2 inhibitor	Gli-Sufu block	COUP-TFII inh	NR5A2 inv ag	NCOA3 inh	NCOA1 inh	Gli-Sufu confirm	Gli cytotox	Wnt3a counter
COc1ccc(C(=O)N2CCCCCCC2)cc1OC1CCN(C(C)C)CC1	17	65*	27	10	12	2	26	15	-2
N#Cc1cccc(NC(=O)CNc2cccc(S(=O)(=O)N3CCCC3)c2)c1	-15	66*	6	-2	19	-1	17	-3	8
COC(=O)NCC(c1ccco1)N1CCN(c2ccc(F)cc2)CC1 (stereo unspecified)	-3	52	0	17	19	8	14	9	-25
COc1ccccc1CCn1cnc(-c2ccccc2OC)c1CC(C)C	-20	.	7	.	.	.	.	.	.
O=C1C2C3C=CC(C3)C2C(=O)N1c1ccc(Cc2ccncc2)cc1 (stereo unspecified)	1	-3	27	26	18	19	.	.	.
O=C(O)c1ccc(NC(=O)c2cccc(C(=O)Nc3ccc(C(=O)O)cc3)n2)cc1	0	66*	14	-3	-1	-19	16	13	9
CCOC(=O)N1c2ccccc2Sc2ccccc21	-5	-7	31	3	12	20	.	.	.
COc1ccccc1N1CCN(C(=O)c2cc3sccc3n2C)CC1	18	92*	13	2	8	-1	8	-6	-17
Cc1csc(N2CCCC2c2nc3cc(C(F)(F)F)ccc3n2CCOCCO)n1 (stereo unspecified)	-2	85*	10	17	2	-20	18	-1	-72
C=CCN=C(NC#N)SCC(=O)NC(C)(C)C	-12	4	0	-9	7	-4	.	.	.
Cc1csc(NC(=O)c2cc3c(s2)CCC3)n1	-3	62*	-10	-121	-80	-101	-62	12	-1
O=C(CCN1C(=O)/C(=C/c2ccccc2F)SC1=S)NCCCN1CCOCC1	-6	-26	-7	11	0	5	.	.	.
CCN(CC)CCn1c(NCc2ccc(OC)cc2)nc2ccccc21	-6	56*	-6	-36	4	-19	26	6	-18
Nc1nc(Cl)cc(N2CCC(c3cc(-c4ccc(Cl)cc4)n[nH]3)CC2)n1	10	74*	14	-32	25	21	78*	19	68*
Cc1nc2ccccc2n1-c1nc(-c2ccco2)cc(C(F)(F)F)n1	-8	68*	-12	28	9	-3	78*	20	77*
COc1ccc(N2CCN(C3CC(=O)N(C)C3=O)CC2)cc1 (stereo unspecified)	-5	67*	3	-4	-13	2	25	1	9

Screens as filed in PubChem.
